65 compounds from PubChem BioAssay AID778 (Sanford-Burnham Center for Chemical Genomics, 2007) can be followed below.

As a reminder, the inhibition is the change of the read-out against control, counted positive when it falls.

Screen size: about 96,000 compounds; about 20,000 (21%) were called active.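 How the source made its calls: active means CYP2C19 inhibition above a set limit at 5 µM in the primary screen (cut at about 50% in these data); inactive means the rest.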 A selection follows.

In this assay the target is Cytochrome P450 2C19 (Homo sapiens) (UniProt P33261). Kind of assay: blockers of cytochrome P450 2C19 activity – biochemical, luminescence, ADME assay, primary screen (AID 778).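 Further: plate controls were negative control wells for no effect and 2.5 mM tranylcypromine positive control for full effect.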 Particulars: CYP2C19 Supersomes, luciferin-H EGE luminescence, 30 min; at 5 µM; active compounds read high.
Cytochrome P450 2C19 (Homo sapiens), sequence (P33261 whole entry, looked up): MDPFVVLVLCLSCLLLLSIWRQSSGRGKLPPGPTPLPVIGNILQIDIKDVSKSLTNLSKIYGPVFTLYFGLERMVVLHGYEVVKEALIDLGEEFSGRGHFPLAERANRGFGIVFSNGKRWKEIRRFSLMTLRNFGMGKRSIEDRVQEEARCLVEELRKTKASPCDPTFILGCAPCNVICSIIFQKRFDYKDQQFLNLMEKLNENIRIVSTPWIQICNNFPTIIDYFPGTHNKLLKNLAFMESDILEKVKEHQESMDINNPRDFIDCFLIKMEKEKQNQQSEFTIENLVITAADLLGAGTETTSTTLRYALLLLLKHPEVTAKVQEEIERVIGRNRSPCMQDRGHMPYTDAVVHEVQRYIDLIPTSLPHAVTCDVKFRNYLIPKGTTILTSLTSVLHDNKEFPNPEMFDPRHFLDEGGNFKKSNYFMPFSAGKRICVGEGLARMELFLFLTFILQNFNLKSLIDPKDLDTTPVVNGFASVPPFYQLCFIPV
For `COc1ccc(C2NCc3ccc4c(c3-n3cccc32)OCO4)cc1OC` (stereo not given), the inhibition is 77.5% (active).

As to `COC(=O)C(O)(c1ccc(NC(=O)c2ccco2)c(OC)c1)C(F)(F)F` (stereo not given), the inhibition is 39% (inactive).

In the case of `Cn1c(C(=O)N2CCC(C(=O)N3CCC4(CC3)OCCO4)CC2)cc2sccc21`, the inhibition was 7.5% (inactive).

With `Cc1cccc(N2C(=O)NC(=O)/C(=C\c3cnn(-c4ccccc4)c3)C2=O)c1`, the inhibition is -9.4% (inactive).

Turning to `C=CCN1C(=O)C2(C(C(=O)OCC)=C(N)Oc3c2c(=O)oc2ccccc32)c2ccccc21` (stereo not given), the inhibition is 88.5% (active).

`COc1ccccc1-n1c(O)c(C=NC2CC2)c(=O)[nH]c1=O`: the inhibition is 42.1% (inactive).

Turning to `CC(=NCc1ccc2c(c1)OCO2)c1c(O)[nH]c(=O)[nH]c1=O`, the inhibition was -13.9% (inactive).

With `CC(=C1C(=O)c2ccccc2C1=O)N1CCN(CCN=Cc2c(O)n(C)c(=O)n(C)c2=O)CC1`, the inhibition was 24.7% (inactive).

Consider `C/C(CCc1c[nH]c2ccccc12)=N\O`, for which the inhibition was 12% (inactive).

As for `O=C(c1cc(-c2ccncc2)nc2ccccc12)N1CCC2(CC1)OCCO2`, the inhibition was 35.1% (inactive).

On to `Cc1nc2nc(C)c(CCC(=O)N3CCC4(CC3)OCCO4)c(C)n2n1`, for which the inhibition is 0% (inactive).

Take `CCC(=NCCCO)c1c(O)n(-c2ccc(OC)cc2)c(=O)[nH]c1=O`: the inhibition was -9.4% (inactive).

Take `c1ccc2sc(C3CCCNC3)nc2c1` (stereo not given): the inhibition was -18.4% (inactive).

`CN(C)C(=O)NC(O)C(Cl)(Cl)Cl` (stereo not given): the inhibition was 23.9% (inactive).

`CCOC(=O)c1c(N)n(CCN2CCOCC2)c2nc3ccccc3nc12`: the inhibition is 13.3% (inactive).

For `CC(=O)c1ccc(OC(NC(=O)Cc2ccccc2)C(Cl)(Cl)Cl)cc1` (stereo not given), the inhibition is 83.1% (active).

Consider `COc1cc(Cn2c(N)c(C(=O)NCc3ccco3)c3nc4ccccc4nc32)cc(OC)c1OC`, for which the inhibition was 93.2% (active).

`COc1ccc(-c2nc(CS(=O)CC(=O)N3CCC4(CC3)OCCO4)c(C)o2)cc1` (stereo not given): the inhibition was 13.3% (inactive).

Consider `CCC/C(=N\O)c1c[nH]c2ccccc12`, for which the inhibition was 72.6% (active).

Regarding `CC(=NC1CCN(Cc2ccccc2)CC1)c1c(O)n(C)c(=O)n(C)c1=O`, the inhibition is 8.1% (inactive).

Regarding `O=C(O)C1CSC(c2cccnc2)N1` (stereo not given), the inhibition was -10.8% (inactive).

In the case of `CCOC(=O)C1CN(C)CCC1=O` (stereo not given), the inhibition was -3.5% (inactive).

Turning to `Cc1cc(OCc2cc(C(=O)O)oc2C)c2c3c(c(=O)oc2c1)CCCC3`, the inhibition is -33% (inactive).

With `CCN(CC)P(=O)(Oc1cccc(C)c1)N(CC)CC`, the inhibition is 78.8% (active).

For `O=C(c1cc2nc(-c3ccccc3)cc(-c3ccccc3)n2n1)N1CCC2(CC1)OCCO2`, the inhibition was 94% (active).

As for `CC(=O)NC(=O)NC(C)Cc1ccccc1` (stereo not given), the inhibition was -11.6% (inactive).

Regarding `CCOP(=S)(OCC)SCOC(=O)NCC(=O)OC`, the inhibition is 95.6% (active).

As to `CCOC(=O)C1SC2(C(F)(F)C(F)F)CC1(O)c1c(c(OC)c3occc3c1OC)O2` (stereo not given), the inhibition is 92.1% (active).

`CC12CN3CC(C)(CN(C1)C3c1cccs1)C2` (stereo not given): the inhibition is 7.6% (inactive).

With `CC(=O)N(C1=NCCCS1)c1ccccc1F`, the inhibition is 7.3% (inactive).

Regarding `CCOC(=O)CC1=C(C(=O)OCC)C2(C(=O)N1)C(C(=O)OC)=C(N)Oc1ccccc12` (stereo not given), the inhibition is 4.8% (inactive).

In the case of `Cn1c(O)c(C=Nc2ccc3c(c2)CCC3)c(=O)n(C)c1=O`, the inhibition was 31.3% (inactive).

As for `Cc1ccc(Cn2nnnc2CN2CCC(n3nnc4ccccc43)CC2)cc1`, the inhibition is 87.4% (active).

As to `CCN1CCN(C(=O)Cc2coc3cc(C)cc(C)c23)CC1`, the inhibition was 89.1% (active).

Turning to `CCC(=NCc1ccco1)c1c(O)n(Cc2ccccc2)c(=O)[nH]c1=O`, the inhibition is 49.6% (inactive).

For `CCCCCCN=C(CC)c1c(O)n(CCCC)c(=O)[nH]c1=O`, the inhibition was 73.6% (active).

As for `N#Cc1ccc(Cn2cc(C(=O)c3ccco3)c3ccccc32)cc1`, the inhibition is 9.2% (inactive).

As for `Cc1ccc2c(c1)C1CN(C)CCC1N2C(=O)Cn1nnc(-c2ccccc2F)n1` (stereo not given), the inhibition is 8.3% (inactive).

For the compound `Nc1ccc(C(=O)N/N=C2/CN3CCC2CC3)cc1`, the inhibition was 15.9% (inactive).

For the compound `CCOC(=O)c1c(C)c(C(=O)N2CCC3(CC2)OCCO3)c(C)n1CC`, the inhibition was 49.7% (inactive).

For the compound `NC(=O)Nc1cccc(C(F)(F)F)c1`, the inhibition was 26.2% (inactive).

On to `CCc1cccc2c(C#N)cn(CC(=O)N3CCOCC3)c12`, for which the inhibition is 6.7% (inactive).

Turning to `CSC1=NP(=S)(SC)N(C)c2nc3n(c21)CCC3` (stereo not given), the inhibition was 8.2% (inactive).

Consider `C[N+]12CN3CN(CN(C3)C1)C2`, for which the inhibition is -6.5% (inactive).

Turning to `OC(CNC1CCCCC1)c1ccccc1` (stereo not given), the inhibition was 58.5% (active).

In the case of `c1cncc(CNC2=NCCC2)c1`, the inhibition is -16.9% (inactive).

On to `Cc1nc2ccccn2c1P(=S)(N1CCCCC1)N1CCCCC1`, for which the inhibition is 17.2% (inactive).

`CC(C)c1ccc(O)c(CN2CCN(c3ccccc3)CC2)c1`: the inhibition was 19.8% (inactive).

For `CN1CCN(C(=O)COc2ccc(C(C)(C)C)cc2Br)CC1`, the inhibition is 66.5% (active).

As to `CN1C2C=C(N(C(=O)c3ccc(Cl)cc3)c3ccccc3)CC1CC2` (stereo not given), the inhibition was 19.9% (inactive).

For `Cn1c(O)c(C=NCCCC(=O)O)c(=O)n(C)c1=O`, the inhibition is -13.4% (inactive).

Consider `CCOC(=O)C(O)(c1ccc(NC(=O)c2ccco2)c(OC)c1)C(F)(F)F` (stereo not given), for which the inhibition was 25.1% (inactive).

For the compound `CCc1nc2ccccc2c(=O)n1-c1cccc(OC)c1`, the inhibition is 33.5% (inactive).

For the compound `CCOC(=O)c1c(N)n(Cc2ccccc2)c2nc3ccccc3nc12`, the inhibition is -1% (inactive).

On to `O=C(CSC1c2ccccc2-c2ccccc21)N/N=C/c1ccccc1`, for which the inhibition was 25.3% (inactive).

Take `c1ccc(C2NCc3ccccc3-n3cccc32)cc1` (stereo not given): the inhibition is 33% (inactive).

Turning to `CC(=O)Nc1ccccc1C(=O)OCC(=O)c1cccc2ccccc12`, the inhibition was 51.1% (active).

Consider `CCOC(=O)C1=C(C)OC(N)=C(C(=O)OC)C12C(=O)Nc1ccc(Br)cc12` (stereo not given), for which the inhibition is 62.4% (active).

Regarding `CCOC(=O)C(O)(c1ccc(N)c(OC)c1)C(F)(F)F` (stereo not given), the inhibition is 20.4% (inactive).

`CC1=C(C(=O)Nc2ccccc2)SCCO1`: the inhibition was -3.1% (inactive).

As to `CCOC(=O)c1c(-c2ccccc2)oc2ccc(OC(=O)N(C)C)cc12`, the inhibition was 60.7% (active).

For `COc1ccc(CCn2c(O)c(C=NCCCn3ccnc3)c(=O)[nH]c2=O)cc1OC`, the inhibition was 16.7% (inactive).

Consider `CNC(=O)N(C)c1nnc(C(C)(C)C)s1`, for which the inhibition was -8.5% (inactive).

As to `COc1ccccc1N1CCN(C(CNC(=O)Oc2ccccc2)c2cccnc2)CC1` (stereo not given), the inhibition was 39.7% (inactive).

As for `CCNc1nc2[nH]c(=O)c3c(c2s1)OC(N)=C(C#N)C3c1cccs1` (stereo not given), the inhibition was -19.6% (inactive).
